sEH activator: soluble epoxide hydrolase activators, primary screen, biochemical, human sEH | Bifunctional epoxide hydrolase 2 (Homo sapiens), P34913 | purified human sEH enzymatic activity, activator screen | activation, % at 2 µM | 91,000 compounds, 0.04% hits | AID 717, 2007; in the data active = activation above about 37%
Target sequence (P34913 whole entry, looked up): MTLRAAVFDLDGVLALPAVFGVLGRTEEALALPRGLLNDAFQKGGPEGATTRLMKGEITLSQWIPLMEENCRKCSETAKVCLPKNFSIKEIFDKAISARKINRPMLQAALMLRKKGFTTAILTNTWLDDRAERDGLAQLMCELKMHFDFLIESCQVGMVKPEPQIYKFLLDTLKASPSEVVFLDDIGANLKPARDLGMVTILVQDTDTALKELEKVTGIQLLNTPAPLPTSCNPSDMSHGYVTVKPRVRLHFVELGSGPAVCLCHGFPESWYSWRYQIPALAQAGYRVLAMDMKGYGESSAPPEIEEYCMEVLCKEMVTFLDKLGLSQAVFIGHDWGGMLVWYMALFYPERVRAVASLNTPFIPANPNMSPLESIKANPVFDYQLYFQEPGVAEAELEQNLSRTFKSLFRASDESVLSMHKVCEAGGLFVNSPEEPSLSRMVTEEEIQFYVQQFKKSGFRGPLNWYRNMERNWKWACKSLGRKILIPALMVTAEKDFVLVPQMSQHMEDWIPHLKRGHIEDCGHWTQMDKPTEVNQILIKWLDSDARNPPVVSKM
PostGolgi yeast: phenotypic screen on post-Golgi transport, primary screen; post-Golgi transport phenotypic cell assay; inhibition, % at 10 µM; 98,000 compounds, 0.9% hits;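 also: yeast cells grown in 1536-well plates; yeast grown about 18 h at 30C before absorbance read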
PostGolgi ctrl: growth inhibition of yeast control strain, primary screen, counter-screen for post-Golgi transport modulator project | inhibition, % at 10 µM | AID 738, 2007 | efflux-deficient yeast background strain, growth absorbance A615, 16 h | 98,000 compounds, 5% hits
sEH inhibitor: soluble epoxide hydrolase inhibitors, primary screen, biochemical, human sEH; Bifunctional epoxide hydrolase 2 (Homo sapiens), P34913; recombinant human sEH enzymatic activity assay; inhibition, % at 2 µM; 91,000 compounds, 0.34% hits; AID 707, 2007; in the data active = inhibition above about 80%
Cav3 T inh: Cav3.2 calcium influx blockers – cell-based, Fluo-4 calcium fluorescence, FDSS, MLSMR library, primary screen | Cav3.2-expressing cells; stronger effect = lower value | Voltage-dependent T-type calcium channel subunit alpha-1H (Homo sapiens), O95180 | B-score at 10 µM | 100,000 compounds, 4% hits;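 active = single-dose well whose peak fluorescence ratio is a statistical outlier from its plate by either plate-standardised score or position-corrected B-score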
Each line names hits and unclear results; the compound was inactive in the other large screens. Sampled rows, rich in hits. Any-hit rate of the full collection: about 7.8%. Rule as the data show it, unless noted: active = inhibition above about 30%; inactive = the rest.

Cc1ccc(C2=N/C(=C\N3CCCCC3)C(=O)O2)cc1	none
C=CCNC(=S)NNC(=O)c1cccn(Cc2ccc(Cl)c(Cl)c2)c1=O	Cav3 T inh -5.9
COc1ccc(S(=O)(=O)N(C)CC(=O)NCc2cccnc2)cc1Cl	none
Cc1ccc(/C(N)=N/OC(=O)c2cccc(F)c2)cc1	PostGolgi ctrl 44
CN1CCN(Cn2cc(/C=C/C(=O)c3ccccc3)c3ccccc32)CC1	PostGolgi ctrl 34.0
Cc1cnc(NC(=O)Cc2c[nH]c3ccccc23)s1	none
COC(=O)C1=C(C)NC2=C(C(=O)CC(C)(C)C2)C1c1cccc(C)n1 (centres undefined)	none
O=C(N/N=C/c1ccc(Cl)cc1Cl)Nc1ccccc1	none
Fc1ccc(-c2ccnc3nc(-n4cccc4)nn23)cc1	none
CCCCn1c(SCC(=O)NC(C)CC)nc2ccc(N3CCOCC3)cc2c1=O (centres undefined)	none (no result: Cav3 T inh)
CCCN(CC1CC1)C(=O)CSc1ncnc2sc(C)c(C)c12	PostGolgi ctrl 37, Cav3 T inh -5.2
COc1ccc(S(=O)(=O)Cc2ccc(C(=O)N3CCN(c4ccccc4F)CC3)o2)cc1	PostGolgi ctrl 32 (no result: sEH activator, sEH inhibitor)
Cc1nc2ccc(NC(=O)NCCCO)cc2s1	none
COc1ccc(-n2c(Cc3cccn3C)nnc2SCC(=O)Nc2ccc3c(c2)OCCO3)cc1	Cav3 T inh -10
CCCCNC(=O)CN1C(=O)NC2(CCCc3ccccc32)C1=O (centres undefined)	none
Cc1ccc(-c2nnc(N(C)C(=O)c3ccccn3)s2)cn1	none
CCOC(=O)c1c(CN2CCOCC2)n(-c2ccccc2)c2cc(Br)c(O)cc12	PostGolgi ctrl 41
Cc1nc(NCCO)c(C#N)c2c1COC(C)(C)C2	none
C/C(=N/O)c1ccccn1	none (no result: sEH activator, PostGolgi yeast, PostGolgi ctrl, sEH inhibitor)
Cc1cc(Nc2ccccc2)n(-c2ccc(Br)cc2)n1	Cav3 T inh -7.2
CCCN1CCN(C(=O)CCCn2c(C)c3cnn(-c4ccccc4)c(=O)c3c2C)CC1	PostGolgi ctrl 30.8
COc1ccc(C2C=C(c3cccs3)Nc3nc(CCCO)nn32)cc1 (centres undefined)	PostGolgi ctrl 44.9, Cav3 T inh -12
CCN(CC)c1ccc2cc(-c3nc4ccccc4[nH]3)c(=O)oc2c1	Cav3 T inh -7.29 (no result: sEH activator, sEH inhibitor)
COC(=O)c1ccccc1NC(=O)CSc1nnc(-c2ccc(OC)cc2)n1C	none (no result: PostGolgi yeast, PostGolgi ctrl)
Cc1nn(C)cc1/C=N\NC(=O)c1ccc2c(c1)c(C)c(C)n2Cc1ccccc1	Cav3 T inh -3.8
CCN(Cc1ccccc1)S(=O)(=O)c1ccc(S(=O)(=O)N(Cc2cccc(OC)c2)CC2CCCO2)cc1 (centres undefined)	Cav3 T inh -6.72
CN(C)S(=O)(=O)Nc1ccc(Oc2ccccc2)cc1	none
Cc1cccc(N2CCN(C(=O)C3CCCN(S(=O)(=O)c4c(C)noc4C)C3)CC2)c1C (centres undefined)	none (no result: PostGolgi yeast, PostGolgi ctrl)
O=S(=O)(N/N=C1/CCCc2ccccc21)c1ccc(Br)cc1	Cav3 T inh -4.2 (no result: PostGolgi yeast, PostGolgi ctrl)
CCOC(=O)C1C(=O)Nc2nc3ccccc3n2C1C(C)C (centres undefined)	none
CCN1C2=NCCCN2c2cc(C)c(C)cc21	none
C=CCc1c(C)nc(SC)nc1Nc1ccc(C)cc1	PostGolgi ctrl 32
Cc1cc2cc(CN(Cc3ccco3)C(=O)NCc3ccccc3)c(=O)[nH]c2cc1C	Cav3 T inh -7.4
CC(C)Oc1cccc(-c2nnc(SCC(=O)Nc3ccc4c(c3)OCCO4)n2N)c1	none
COc1ccc(OC)c(NS(=O)(=O)Cc2ccccc2)c1	none (no result: sEH activator, sEH inhibitor, Cav3 T inh)
Cc1nnc2ccc(N3CCN(C(=O)c4ccccc4)CC3)nn12	none
Cc1nc(N2CCN(C(=O)c3ccc(Cl)cc3)CC2)c(C#N)c2c1COC(C)(C)C2	none
CCOC(=O)NCc1ccc(S(=O)(=O)Nc2c(C)cccc2C)cc1	none
Cc1ccccc1NS(=O)(=O)c1cc(C(=O)N2CCCC2)ccc1C	none
COc1ccc(S(=O)(=O)N(n2c(C)nnc2-n2nc(C)cc2C)S(=O)(=O)c2ccc(OC)cc2)cc1	none (no result: PostGolgi yeast, PostGolgi ctrl)
O=C(Nc1cccc(Cl)c1)N(CCN1CCOCC1)Cc1cccc(Cl)c1	none
CCCCNC(=O)Cc1coc2ccc3ccccc3c12	none
COc1ccc(C)cc1NC(=O)CN1CCN(S(=O)(=O)c2ccc(Br)cc2)CC1	PostGolgi ctrl 46
COc1ccc(-c2nc(CSCC(=O)NCc3ccco3)c(C)o2)cc1	none
c1cncc(CNc2ccc3c(c2)OCO3)c1	none
O=c1[nH]c(SCc2ccccc2Cl)nc2c1cnn2-c1ccccc1	PostGolgi ctrl 41.6 (no result: sEH activator, sEH inhibitor, Cav3 T inh)
Cn1cnc([N+](=O)[O-])c1Sc1ncccc1N	none
O=C(CS(=O)(=O)c1cn(Cc2ccc(F)cc2)c2ccccc12)N1CCOCC1	none (no result: sEH activator, PostGolgi yeast, PostGolgi ctrl, sEH inhibitor)
Cc1cc(-c2ccco2)c(C#N)c2nc3ccccc3n12	PostGolgi ctrl 83.2 (no result: sEH activator, sEH inhibitor)
Cc1ccc(S(=O)(=O)N2CCCC(C(=O)NCCC3=CCCCC3)C2)cc1 (centres undefined)	sEH inhibitor 82
CC1(C)Cc2c(sc3c2c(=N)n(Cc2ccco2)c(=O)n3Cc2ccc(F)cc2)CO1	PostGolgi ctrl 64 (no result: sEH activator, sEH inhibitor)
Clc1cccc(-c2nnc(SCc3nc4ccccc4[nH]3)n2Cc2ccco2)c1	Cav3 T inh -5.4
Cc1cc(OCC(=O)c2ccc(F)cc2)ccc1N1C(=O)CCC1=O	none
CC(C)C(=O)N1CCC(CN=Cc2c(O)n(C3CCCCC3)c(=O)n(C3CCCCC3)c2=O)CC1	Cav3 T inh -10.7
CC1(C)CC(=O)C2=C(C1)N(Cc1cccnc1)C(=O)C2(NC(=O)c1ccc(F)cc1)C(F)(F)F (centres undefined)	none
COc1cc(C)ccc1OCCOCCOc1ccccc1Br	PostGolgi ctrl 42 (no result: Cav3 T inh)
COC(=O)C1=C(C)NC2=C(C(=O)CCC2)C1c1cn(Cc2ccc(Br)cc2)nc1-c1ccccc1 (centres undefined)	Cav3 T inh -7.3
O=C1N=C(N2CCCCC2)SC1=C1CCCC1	none
CCCCc1ccc(NS(=O)(=O)N(C)C)cc1	Cav3 T inh -4.3 (no result: sEH activator, sEH inhibitor)
CC(C)(C)c1ccc(C(=O)NNc2cc(N3CCCCC3)nc(N3CCCCC3)n2)cc1	Cav3 T inh -8.3
C=CCn1c(N)c(C(=O)OC(C)CC)c2nc3ccccc3nc21 (centres undefined)	PostGolgi ctrl 38
N#CC1=C(N)Oc2cc(Nc3ccccc3)ccc2C1c1ccncc1 (centres undefined)	none
C=CCn1c(SCn2nnc3ccccc3c2=O)nnc1-c1ccc(Br)cc1	none
O=C(O)CCn1c2c(c3ccccc31)CCCC2	PostGolgi ctrl 48
CCOC(=O)c1ccc(NC(=O)c2nn(CC)cc2Br)cc1	none
CCOC(=O)c1cnc2ccc(OCC)cc2c1N1CCN(c2ccccc2OC)CC1	PostGolgi ctrl 59.4
Cc1ccc2cc(C#N)c(N3CCN(C)CC3)nc2c1	none (no result: PostGolgi yeast, PostGolgi ctrl)
CC(=O)N1c2ccccc2C(C)(C)C2CCC(C)CC21 (centres undefined)	Cav3 T inh -4.6 (no result: PostGolgi yeast, PostGolgi ctrl)
CC(C)(C)n1nnnc1CN1CCN(C(c2ccccc2)c2ccccc2)CC1	Cav3 T inh -5.35 (no result: PostGolgi yeast, PostGolgi ctrl)
